Among the data in PubChem BioAssay AID991 (National Center for Advancing Translational Sciences (NCATS), 2007) are filament length values, retold here.

Calls of active or inactive are those of the source. How the calls were made is not given here.

Sequence of Microtubule-associated protein tau (Homo sapiens) (P10636 whole entry, looked up): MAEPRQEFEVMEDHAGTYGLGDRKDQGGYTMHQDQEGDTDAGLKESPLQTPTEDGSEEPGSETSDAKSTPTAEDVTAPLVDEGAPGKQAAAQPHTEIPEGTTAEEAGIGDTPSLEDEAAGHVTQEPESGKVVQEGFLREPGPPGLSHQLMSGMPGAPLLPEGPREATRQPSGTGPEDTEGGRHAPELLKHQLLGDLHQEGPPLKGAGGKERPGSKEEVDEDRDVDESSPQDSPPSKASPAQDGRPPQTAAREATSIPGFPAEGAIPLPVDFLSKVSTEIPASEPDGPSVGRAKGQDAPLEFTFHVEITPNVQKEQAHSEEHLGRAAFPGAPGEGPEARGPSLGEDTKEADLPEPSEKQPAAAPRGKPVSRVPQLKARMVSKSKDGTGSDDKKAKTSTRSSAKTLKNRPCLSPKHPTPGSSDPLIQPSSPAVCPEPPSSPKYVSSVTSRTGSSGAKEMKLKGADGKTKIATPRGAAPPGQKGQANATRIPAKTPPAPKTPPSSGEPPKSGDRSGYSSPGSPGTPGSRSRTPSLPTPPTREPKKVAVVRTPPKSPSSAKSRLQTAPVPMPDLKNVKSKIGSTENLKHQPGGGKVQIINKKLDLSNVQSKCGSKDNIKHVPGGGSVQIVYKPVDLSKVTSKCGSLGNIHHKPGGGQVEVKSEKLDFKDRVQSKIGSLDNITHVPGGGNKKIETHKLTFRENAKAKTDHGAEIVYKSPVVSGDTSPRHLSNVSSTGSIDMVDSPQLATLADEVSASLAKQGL

The first experiment deals with Microtubule-associated protein tau (Homo sapiens) (UniProt P10636). Nature of the experiment: Tau Fibrillization assay. To be noted: His6-htau40 arachidonic acid fibrillization, TEM filament length; at 0.72 µM; stronger effect = lower value. The text has this:
NIH Molecular Libraries Screening Centers Network [MLSCN] NIH Chemical Genomics Center [NCGC] MLSCN Grant: 1 X01 MH079825-01 Assay Provider: Jeffrey A. Kuret, Ohio State University NCGC Assay Overview: A number of solution-based assays are available for quantifying the amount of aggregated protein, such as fluorescence spectroscopy, sedimentation, and static and laser light scattering. However, none of these methods allows direct visualization of filaments. Transmission electron microscopy (TEM) can complement these solution-based assays by providing information on filament morphology and length distributions. In vitro fibrillization of htau40 was performed in the presence or absence of selected compounds. The resultant filaments were detected after absorption onto formvar and carbon coated grids and examined by TEM. Random digital images of each experimental condition were obtained, imported into imaging software, and quantified for filament length and number.
NCGC Assay Protocol Summary Aggregation of His6-htau40 (5 uM final concentration) in assembly buffer was induced with arachidonic acid (50 uM final concentration) in the presence or absence of selected library compounds. Each compound was tested at IC50 and four times the IC50values as determined by the tau ThS binding assay. After incubation (18 h at 37 degrees Celsius), reactions were diluted 5-fold in distilled water and assayed by transmission electron microscopy as described previously (Necula and Kuret, 2004). […] 28(3), 251-60. Necula, M., Chirita, C. N., and Kuret, J. (2003) J. Biol. Chem. 278, 46674-46680.
With `CN(C)c1ccc(C(=C2C=CC(=[N+](C)C)C=C2)c2ccc(N(C)C)cc2)cc1`, the filament length was 50.3% (active).

Still in this experiment, the particulars now being: His6-htau40 arachidonic acid fibrillization, TEM filament length; at 0.76 µM; stronger effect = lower value.
For `Cc1cc(-c2ccc(N=Nc3ccc4c(S(=O)(=O)O)cc(S(=O)(=O)O)c(N)c4c3O)c(C)c2)ccc1N=Nc1ccc2c(S(=O)(=O)O)cc(S(=O)(=O)O)c(N)c2c1O`, the filament length was 91.8% (inactive).

Staying with this experiment, now noted: His6-htau40 arachidonic acid fibrillization, TEM filament length; at 4 µM; stronger effect = lower value.
Regarding `CN(C)c1ccc(/C=C2/C(=O)Nc3ccccc32)cc1`, the filament length was 41.8% (active).

Staying with this experiment, now noted: His6-htau40 arachidonic acid fibrillization, TEM filament length; at 6.4 µM; stronger effect = lower value.
As to `N=C1C=CC(=C(c2ccc(N)cc2)c2ccc(N)cc2)C=C1`, the filament length was 50.8% (active).

The same experiment, now with this note: His6-htau40 arachidonic acid fibrillization, TEM filament length; at 8.2 µM; stronger effect = lower value.
`COc1cccc2c1C(=N)c1c(O)c3c(c(O)c1C2=O)C[C@](O)(C(C)=O)C[C@@H]3O[C@H]1C[C@H](N)[C@@H](O)[C@H](C)O1`: the filament length is 86.9% (inactive).

Staying with this experiment, now noted: His6-htau40 arachidonic acid fibrillization, TEM filament length; at 8.4 µM; stronger effect = lower value.
Take `Cc1ccc2nc(-c3ccc(N=Nc4cc(S(=O)(=O)O)c5ccccc5c4O)cc3)sc2c1S(=O)(=O)O`: the filament length is 111% (inactive).

Still in this experiment, the particulars now being: His6-htau40 arachidonic acid fibrillization, TEM filament length; filament length at lower concentration; at 0.18 µM; stronger effect = lower value.
The compound `CN(C)c1ccc(C(=C2C=CC(=[N+](C)C)C=C2)c2ccc(N(C)C)cc2)cc1` registered a filament length of 109%.

The experiment is the same for the next values; noted with them: His6-htau40 arachidonic acid fibrillization, TEM filament length; filament length at lower concentration; at 0.19 µM; stronger effect = lower value.
In turn, `Cc1cc(-c2ccc(N=Nc3ccc4c(S(=O)(=O)O)cc(S(=O)(=O)O)c(N)c4c3O)c(C)c2)ccc1N=Nc1ccc2c(S(=O)(=O)O)cc(S(=O)(=O)O)c(N)c2c1O` came in with a filament length of 116%.

The same experiment, now with this note: His6-htau40 arachidonic acid fibrillization, TEM filament length; filament length at lower concentration; at 1 µM; stronger effect = lower value.
In turn, `CN(C)c1ccc(/C=C2/C(=O)Nc3ccccc32)cc1` had a filament length of 94.5%.

Staying with this experiment, now noted: His6-htau40 arachidonic acid fibrillization, TEM filament length; filament length at lower concentration; at 1.6 µM; stronger effect = lower value.
Turning to `N=C1C=CC(=C(c2ccc(N)cc2)c2ccc(N)cc2)C=C1`, the filament length is 114%.

Staying with this experiment, now noted: His6-htau40 arachidonic acid fibrillization, TEM filament length; filament length at lower concentration; at 2.1 µM; stronger effect = lower value.
The compound `Cc1ccc2nc(-c3ccc(N=Nc4cc(S(=O)(=O)O)c5ccccc5c4O)cc3)sc2c1S(=O)(=O)O` displayed a filament length of 100%.

Consider `COc1cccc2c1C(=N)c1c(O)c3c(c(O)c1C2=O)C[C@](O)(C(C)=O)C[C@@H]3O[C@H]1C[C@H](N)[C@@H](O)[C@H](C)O1`, for which the filament length turned out to be 91.3%.
